The structures appear in SMILES notation. The source made the active and inactive calls. How the calls were made is not given here.

The target in one experiment is Estrogen receptor (Homo sapiens) (UniProt P03372). The experiment in a line: displacement of fluorescent estrogen from ERalpha – cell-based, Cos7 ERalpha-GFP, flow cytometry, primary screen (AID 1211).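 Further: 0% = DMSO vehicle wells and 100% = no E2-Alexa633 signal left.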 To be noted: fluorescent ligand competition, at 10 µM, stronger effect = higher value.
Estrogen receptor (Homo sapiens), sequence (P03372 whole entry, looked up): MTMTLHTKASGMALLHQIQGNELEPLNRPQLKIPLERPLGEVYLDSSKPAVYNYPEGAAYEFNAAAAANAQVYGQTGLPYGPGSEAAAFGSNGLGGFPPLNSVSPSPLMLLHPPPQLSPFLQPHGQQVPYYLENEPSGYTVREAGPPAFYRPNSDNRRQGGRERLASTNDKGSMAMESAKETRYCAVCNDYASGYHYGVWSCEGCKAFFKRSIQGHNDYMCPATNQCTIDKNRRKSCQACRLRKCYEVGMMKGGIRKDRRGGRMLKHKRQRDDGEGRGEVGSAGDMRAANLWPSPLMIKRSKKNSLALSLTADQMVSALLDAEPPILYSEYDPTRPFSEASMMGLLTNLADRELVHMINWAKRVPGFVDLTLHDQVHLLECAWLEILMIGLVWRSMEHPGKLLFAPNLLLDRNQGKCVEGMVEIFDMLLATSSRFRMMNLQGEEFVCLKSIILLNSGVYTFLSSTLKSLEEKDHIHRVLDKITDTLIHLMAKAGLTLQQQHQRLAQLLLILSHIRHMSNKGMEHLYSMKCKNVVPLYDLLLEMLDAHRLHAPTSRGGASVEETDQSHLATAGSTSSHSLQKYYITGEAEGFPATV
Regarding `O=C(Cc1coc2cc3c(cc12)CCC3)OCc1cc(=O)n2c(n1)sc1ccccc12`, the inhibition of ligand binding was 31% (inactive).

On to `Cc1cc(C2(c3ccc(O)c(C)c3)OC(=O)c3ccccc32)ccc1O`, for which the inhibition of ligand binding was 49% (inactive).

On to `C/C=C(/C(=C/C)c1ccc(O)cc1)c1ccc(O)cc1`, for which the inhibition of ligand binding was 76% (active).

For the compound `COC(=O)c1ccccc1NC(=O)c1noc2c1CCC2`, the inhibition of ligand binding is 25% (inactive).

As for `O=C(Nc1cccc(-c2cnc3ccccc3n2)c1)c1cccc(NC(=O)c2ccco2)c1`, the inhibition of ligand binding is 68% (active).

Take `COc1cccc(NC(=O)CSc2nc3ccccc3c3nc4ccccc4n23)c1`: the inhibition of ligand binding is 51% (inactive).

With `C[C@]12CC[C@@H]3c4ccc(O[C@@H]5O[C@H](C(=O)O)[C@@H](O)[C@H](O)[C@H]5O)cc4CC[C@H]3[C@@H]1C[C@@H](O)[C@@H]2O`, the inhibition of ligand binding was 72% (active).

As to `O=C(Nc1ccccc1[N+](=O)[O-])C1=C(O)CCn2c1nc1ccccc12`, the inhibition of ligand binding is 20% (inactive).

For `COc1ccc(N2C(=O)c3ccccc3NC2c2ccc(OC)c(COc3ccccn3)c2)cc1` (stereo unspecified), the inhibition of ligand binding is 0% (inactive).

Regarding `COc1ccc(C2Nc3ccccc3C(=O)N2c2ccccc2)cc1Cn1cc([N+](=O)[O-])cn1` (stereo unspecified), the inhibition of ligand binding was 29% (inactive).

On to `Cc1ccccc1Nc1nnc(SCC(=O)NCc2ccco2)s1`, for which the inhibition of ligand binding is 40% (inactive).

Take `COc1ccc(C2CC(c3c(-c4ccccc4)c4cc(Cl)ccc4[nH]c3=O)=NN2S(C)(=O)=O)cc1OC` (stereo unspecified): the inhibition of ligand binding is 29% (inactive).

Take `Cc1c(Cl)cccc1NS(=O)(=O)c1ccc2c(c1)C1C=CCC1C(c1ccc(C(=O)O)cc1)N2` (stereo unspecified): the inhibition of ligand binding was 55% (inactive).

Regarding `Oc1ccc(-c2nc(-c3ccc(O)c(O)c3)cs2)cc1`, the inhibition of ligand binding is 68% (active).

On to `Cc1ccc(C)n1-c1sccc1C(=O)O`, for which the inhibition of ligand binding was 36% (inactive).

As for `Cc1cccc(N2CCN(C(=O)c3cc4c(=O)n(C)c5ccccc5c4n3C)CC2)c1C`, the inhibition of ligand binding is 55% (inactive).

With `NC(=O)c1cccc2c1C(=O)N(C1CCCCC1)C2`, the inhibition of ligand binding is 26% (inactive).

With `Cc1ccc(OCCN2CCN(CC(O)Cn3c4ccccc4c4ccccc43)CC2)cc1` (stereo unspecified), the inhibition of ligand binding is 37% (inactive).

Regarding `NC(=S)n1[nH]c(-c2ccc([N+](=O)[O-])cc2)c(N=Nc2ccc(O)cc2)c1=O`, the inhibition of ligand binding was 10% (inactive).

Consider `O=C(COC(=O)c1cccc(S(=O)(=O)N2CCc3ccccc3C2)c1)NCc1ccco1`, for which the inhibition of ligand binding is 35% (inactive).

For the compound `Cc1ccc(Cn2c(NC(=O)c3ccco3)nc3ccccc32)cc1`, the inhibition of ligand binding is 29% (inactive).

On to `COc1cccc(C(=O)NC2CCN(C(=O)N3c4ccccc4Sc4ccccc43)CC2)c1`, for which the inhibition of ligand binding was 60% (inactive).

Take `CN(CC(=O)NC(=O)NCc1ccco1)Cc1nc2ccccc2c(=O)[nH]1`: the inhibition of ligand binding is 17% (inactive).

With `O=C(CSc1nnc(-c2ccc(OC(F)F)cc2)o1)NC(=O)NCc1ccco1`, the inhibition of ligand binding was 34% (inactive).

For the compound `O=C1C2C3C=CC(C3)C2C(=O)N1c1cccc2cccnc12` (stereo unspecified), the inhibition of ligand binding was 4% (inactive).

Turning to `Cn1c(-c2ccc(N)cc2)nc2ccccc21`, the inhibition of ligand binding was 23% (inactive).

`CCOC(=O)CN1C(c2ccc(O)cc2)Nc2ccc(Br)cc2C1c1ccccc1` (stereo unspecified): the inhibition of ligand binding is 24% (inactive).

For `CN(C)CC(=O)N1c2ccccc2CCc2ccc(NC(=O)c3ccc(N)cc3)cc21`, the inhibition of ligand binding was 44% (inactive).

With `C1=C(N2CCOCC2)/C(=C/c2nc3ccccc3[nH]2)CC1`, the inhibition of ligand binding was 50% (inactive).

Consider `CCOC(=O)Cc1cc(=O)n2[nH]c(-c3ccc(C)cc3)cc2n1`, for which the inhibition of ligand binding was 0% (inactive).

Turning to `O=c1oc2ccccc2cc1-c1ccc(O)cc1`, the inhibition of ligand binding was 60% (inactive).

`O=C(O)c1ccc(Cl)c2c1C1C=CCC1C(c1ccccn1)N2` (stereo unspecified): the inhibition of ligand binding was 43% (inactive).

On to `CCCCCc1nnc(NC(=O)Cc2cccs2)s1`, for which the inhibition of ligand binding is 26% (inactive).

For the compound `Cc1ccc(-c2csc(NC(=O)c3ccno3)n2)cc1`, the inhibition of ligand binding is 60% (inactive).

For `CCSc1nnc(NC(=O)C2Cc3ccccc3CN2C(=O)c2ccco2)s1` (stereo unspecified), the inhibition of ligand binding was 26% (inactive).

Turning to `Cc1ccc(-n2c(=O)c(C#N)cc3c(=O)n4cccc(C)c4nc32)cc1`, the inhibition of ligand binding is 53% (inactive).

Turning to `C/C(N)=C(/C#N)C(=O)CSc1nnc(-c2ccc(OC(F)F)cc2)o1`, the inhibition of ligand binding is 20% (inactive).

In the case of `Cc1ccc(-c2cc(C(=O)NCc3ccco3)c3ccccc3n2)o1`, the inhibition of ligand binding is 60% (inactive).

Staying with this experiment, now noted: fluorescent ligand competition, binding inhibition, at 0.1 µM, stronger effect = higher value.
`O=C(Cc1coc2cc3c(cc12)CCC3)OCc1cc(=O)n2c(n1)sc1ccccc12` showed an inhibition of ligand binding of 9%.

`Cc1cc(C2(c3ccc(O)c(C)c3)OC(=O)c3ccccc32)ccc1O` gave an inhibition of ligand binding of 11%.

For the compound `C/C=C(/C(=C/C)c1ccc(O)cc1)c1ccc(O)cc1`, the inhibition of ligand binding is 87%.

Compound `COC(=O)c1ccccc1NC(=O)c1noc2c1CCC2` gave an inhibition of ligand binding of 21%.

Take `O=C(Nc1cccc(-c2cnc3ccccc3n2)c1)c1cccc(NC(=O)c2ccco2)c1`: the inhibition of ligand binding is 23%.

Turning to `COc1cccc(NC(=O)CSc2nc3ccccc3c3nc4ccccc4n23)c1`, the inhibition of ligand binding came out at 56%.

As for `C[C@]12CC[C@@H]3c4ccc(O[C@@H]5O[C@H](C(=O)O)[C@@H](O)[C@H](O)[C@H]5O)cc4CC[C@H]3[C@@H]1C[C@@H](O)[C@@H]2O`, the inhibition of ligand binding was found to be 40%.

Regarding `O=C(Nc1ccccc1[N+](=O)[O-])C1=C(O)CCn2c1nc1ccccc12`, the inhibition of ligand binding is 37%.

With `COc1ccc(N2C(=O)c3ccccc3NC2c2ccc(OC)c(COc3ccccn3)c2)cc1` (stereo unspecified), the inhibition of ligand binding is 22%.

`COc1ccc(C2Nc3ccccc3C(=O)N2c2ccccc2)cc1Cn1cc([N+](=O)[O-])cn1` (stereo unspecified) gave an inhibition of ligand binding of 12%.

Consider `Cc1ccccc1Nc1nnc(SCC(=O)NCc2ccco2)s1`, for which the inhibition of ligand binding turned out to be 11%.

Consider `COc1ccc(C2CC(c3c(-c4ccccc4)c4cc(Cl)ccc4[nH]c3=O)=NN2S(C)(=O)=O)cc1OC` (stereo unspecified), for which the inhibition of ligand binding was found to be 37%.

Take `Cc1c(Cl)cccc1NS(=O)(=O)c1ccc2c(c1)C1C=CCC1C(c1ccc(C(=O)O)cc1)N2` (stereo unspecified): the inhibition of ligand binding was found to be 1%.

On to `Oc1ccc(-c2nc(-c3ccc(O)c(O)c3)cs2)cc1`, for which the inhibition of ligand binding was found to be 39%.

`Cc1ccc(C)n1-c1sccc1C(=O)O`: the inhibition of ligand binding is 36%.

For the compound `Cc1cccc(N2CCN(C(=O)c3cc4c(=O)n(C)c5ccccc5c4n3C)CC2)c1C`, the inhibition of ligand binding was 11%.

`NC(=O)c1cccc2c1C(=O)N(C1CCCCC1)C2` displayed an inhibition of ligand binding of 39%.

For the compound `Cc1ccc(OCCN2CCN(CC(O)Cn3c4ccccc4c4ccccc43)CC2)cc1` (stereo unspecified), the inhibition of ligand binding is 33%.

`NC(=S)n1[nH]c(-c2ccc([N+](=O)[O-])cc2)c(N=Nc2ccc(O)cc2)c1=O` returned an inhibition of ligand binding of 18%.

`O=C(COC(=O)c1cccc(S(=O)(=O)N2CCc3ccccc3C2)c1)NCc1ccco1`: the inhibition of ligand binding was found to be 7%.

Consider `Cc1ccc(Cn2c(NC(=O)c3ccco3)nc3ccccc32)cc1`, for which the inhibition of ligand binding amounted to 11%.

`COc1cccc(C(=O)NC2CCN(C(=O)N3c4ccccc4Sc4ccccc43)CC2)c1` came in with an inhibition of ligand binding of 13%.

As for `CN(CC(=O)NC(=O)NCc1ccco1)Cc1nc2ccccc2c(=O)[nH]1`, the inhibition of ligand binding was 64%.

On to `O=C(CSc1nnc(-c2ccc(OC(F)F)cc2)o1)NC(=O)NCc1ccco1`, for which the inhibition of ligand binding is 26%.

Regarding `O=C1C2C3C=CC(C3)C2C(=O)N1c1cccc2cccnc12` (stereo unspecified), the inhibition of ligand binding was determined as 57%.

As to `Cn1c(-c2ccc(N)cc2)nc2ccccc21`, the inhibition of ligand binding is 15%.

On to `CCOC(=O)CN1C(c2ccc(O)cc2)Nc2ccc(Br)cc2C1c1ccccc1` (stereo unspecified), for which the inhibition of ligand binding is 11%.

For `CN(C)CC(=O)N1c2ccccc2CCc2ccc(NC(=O)c3ccc(N)cc3)cc21`, the inhibition of ligand binding came to 41%.

With `C1=C(N2CCOCC2)/C(=C/c2nc3ccccc3[nH]2)CC1`, the inhibition of ligand binding came out at 41%.

Compound `CCOC(=O)Cc1cc(=O)n2[nH]c(-c3ccc(C)cc3)cc2n1` gave an inhibition of ligand binding of 25%.

Turning to `O=c1oc2ccccc2cc1-c1ccc(O)cc1`, the inhibition of ligand binding stood at 24%.

Compound `O=C(O)c1ccc(Cl)c2c1C1C=CCC1C(c1ccccn1)N2` (stereo unspecified) returned an inhibition of ligand binding of 10%.

The compound `CCCCCc1nnc(NC(=O)Cc2cccs2)s1` gave an inhibition of ligand binding of 8%.

Take `Cc1ccc(-c2csc(NC(=O)c3ccno3)n2)cc1`: the inhibition of ligand binding is 29%.

`CCSc1nnc(NC(=O)C2Cc3ccccc3CN2C(=O)c2ccco2)s1` (stereo unspecified) showed an inhibition of ligand binding of 44%.

The compound `Cc1ccc(-n2c(=O)c(C#N)cc3c(=O)n4cccc(C)c4nc32)cc1` showed an inhibition of ligand binding of 32%.

On to `C/C(N)=C(/C#N)C(=O)CSc1nnc(-c2ccc(OC(F)F)cc2)o1`, for which the inhibition of ligand binding stood at 24%.

`Cc1ccc(-c2cc(C(=O)NCc3ccco3)c3ccccc3n2)o1`: the inhibition of ligand binding is 58%.

The values above are taken from PubChem BioAssay AID1211 (NMMLSC, 2008).
